# IMPase inh – cell-permeable inhibitors of inositol monophosphatase (IMPase); P97697; CHO-M1 cells, IP1 accumulation, HTRF TR-FRET ratio; inhibition (IP1 accumulation), % at 46.1 µM; 120,000 tested, under 10 active; active = well fitted curve in the direction sought with a large enough effect in the signal ratio, not every such curve was filed as active; inconclusive = small, poorly fitted or top-dose-only effect, or a change in a side signal; inactive = no such curve, though single readings can be large or run the other way; the % refers to the signal ratio;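 note: cells stimulated with carbachol in lithium chloride buffer; plate controls were DMSO basal wells for no effect and reference inhibitor wells for full effect; higher means more IMPase inhibition seen as more IP1 and lower FRET ratio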
# Target sequence (P97697 whole entry, looked up): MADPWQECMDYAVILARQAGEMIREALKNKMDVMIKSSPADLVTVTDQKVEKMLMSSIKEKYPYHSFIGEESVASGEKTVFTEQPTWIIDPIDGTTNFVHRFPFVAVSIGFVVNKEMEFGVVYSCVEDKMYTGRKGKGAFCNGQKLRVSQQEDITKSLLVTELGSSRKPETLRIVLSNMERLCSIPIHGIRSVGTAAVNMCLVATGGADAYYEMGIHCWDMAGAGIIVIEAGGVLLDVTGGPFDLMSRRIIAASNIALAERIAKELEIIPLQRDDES
#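 Carbachol-driven Gq signalling in CHO-M1 cells (2000/well) generates IP1. Compounds that block IMPase raise IP1 and so reduce the FRET signal from Eu-anti-IP1 and d2-IP1 after a 10 min room-temperature lysis.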
# Lamin A splicing – modulators of lamin A splicing. HeLa LMNA splicing GFP/RFP minigene ratio, 48 h. Potency, µM (highest dose often 46.1 µM), for inactives: at the highest dose ratio change, negative = inhibition, actives largely listed as inhibitors. actives 0.01% (n = 200,000). AID 1487; active = well fitted inhibition curve with a large enough effect in the signal ratio, with a control signal flat, not every such curve was filed as active; inconclusive = small, poorly fitted or top-dose-only effect, or effect the other way, or a change in a side signal; the % refers to the signal ratio; note: potency is the fitted concentration of half-maximal effect
#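 Read-out is the ratio of GFP to DsRed2 object intensity, acquired by 488 nm laser-scanning cytometry on HeLa lamin A-EGFP minigene reporter cells. Compound incubation 48 hrs at 37 °C in Opti-MEM with 2% FBS; DMSO 0.5% final.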
# PNC assembly inh – inhibitors of perinucleolar compartment assembly; PC3M PTB-GFP, PNC prevalence imaging, 16 h; hits give low values; activity change (PNC), negative = inhibition, % at 10 µM; actives 3.1% (n = 140,000);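 active = readout at or below -70, meaning at least 70% loss of cells showing the perinucleolar compartment, a nuclear body marking cancer cells; inconclusive = readout between -30 and a set limit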;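 note: plate controls were DMSO wells for no effect and camptothecin positive control wells for full effect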
#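 Compounds are pinned in duplicate onto adhered PC3M cells stably expressing GFP-tagged PTB and incubated 16 h at 37 C. Cells are then fixed, nuclei stained with Hoechst, and PNC-positive cells counted.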
# * hit, by the source's call; ? = inconclusive; . = no result given; [ ] = remark or other dose. The entries come from a sample that favours hits as a whole. Unless noted, % is set by controls: 0 for no effect and ±100 for the full control effect.
SMILES,IMPase inh,Lamin A splicing,PNC assembly inh
Cc1[nH]c(=O)c(C#N)c2c1CSC(C)(C)C2,4,-7%,-100*
CCOc1ccccc1C(=O)NC(C)c1ccc2c(c1)OCO2 (stereo not given),-11,-25%,-103*
COC(=O)N/N=C/c1c[nH]c2ccccc12,.,-1%,17
O=C(CNC(=O)c1cccc(F)c1)N/N=C/c1cc(Br)ccc1OC(=O)/C=C/c1ccco1,.,?,-81*
COc1ccc(C)cc1NC(=O)CN1C(=O)CCc2cc(S(=O)(=O)N3CCOCC3)ccc21,.,3%[46 µM],.
O=C(COc1ccc2ccccc2c1Br)NC(=S)Nc1cccc(CO)c1,.,5%,58
O=C(CNCC1CCCO1)Nc1ccccc1-n1cccc1 (stereo not given),-7,-6%,?
CC12CCC(c3c(CO)nn(-c4ccccc4)c31)C2(C)C (stereo not given),-4,0%,?
CCc1ccc(NC(=O)CSc2nc(C)c(C(=O)Nc3ccc(Cl)cc3)c(-c3ccc(OC)cc3)c2C#N)cc1,-4,.,.
Cc1ccc(C(=O)NCC(c2cccs2)S(=O)(=O)c2cccs2)cc1 (stereo not given),.,-11%[46 µM],.
CC[N+](CC)(CC=C(C)C)CC(=O)OC,.,-4%[46 µM],.
O=C(Nc1cccc(O)c1)N1CCOCC1,-7,-10%,-100*
CCN(CC)c1ccc(NS(=O)(=O)c2cc3[nH]c(=O)c(=O)[nH]c3cc2C)c(C)c1,.,-3%[46 µM],.
COc1ccc(Nc2oc(COc3ccc(C)cc3)nc2C#N)cc1,7,?,-100*
COc1ccccc1-c1nc(S(=O)(=O)c2ccccc2)c(N2CCC(C)CC2)o1,-3,.,.
COc1cccc(C(C(=O)NC2CCCCC2)N(C(=O)c2ccco2)c2ccc(-n3cnnn3)c(C)c2)c1 (stereo not given),3,-10%,-100*
CN(CC(=O)Nc1ccc(N2CCOCC2)cc1)Cc1c(O)ccc2ccccc12,.,-4%[46 µM],.
CCSc1nc2sc3c(c2c(=O)n1-c1ccc(C)cc1)CCCC3,-8,.,.
Nc1nc2ccccc2n1C(=O)c1ccco1,.,-5%,52
CCSc1nc2[nH]ncc2c(=O)[nH]1,.,10%,-87*
O=C(NCc1ccco1)c1ccc(=O)oc1,-12,6%,-83*
COc1ccc(CN2C(=O)c3cccnc3C2Nc2ccc(OC)c(Cl)c2)cc1 (stereo not given),1,5%,-5
CCOC(=O)c1cc(CC)sc1NC(=O)COc1ccccc1C,-6,.,.
Cc1cc2ccccn2c1C(=O)c1ccc(Cl)cc1,-2,-4%,-105*
CCC1CCCCN1C(=O)Cn1c(=O)n(CC2CCC(C(=O)NC)CC2)c(=O)c2sccc21 (stereo not given),.,20%[46 µM],.
SMILES,IMPase inh,Lamin A splicing,PNC assembly inh
Cc1ccc(NC(=O)c2nc(S(C)(=O)=O)ncc2N(Cc2ccco2)Cc2ccco2)cc1C,.,9%[46 µM],.
CCOc1ccc(C(=O)Nc2ccc3c(c2)OCO3)cc1OCC,3,-6%,?
CCn1c(CSc2n[nH]c(N)n2)nc2cc(C(=O)O)ccc21,.,19%[46 µM],.
COc1cc(/C=N/N2CCOCC2)ccc1OC(=O)c1ccco1,.,-2%[46 µM],.
C=CCSc1nnc(-c2ccccc2NC(=O)CC)c(=O)[nH]1,12,0%,?
COc1ccc(N2COC3c4cccc5cccc(c45)C32)cc1 (stereo not given),7,?,11
C=CCNC(=S)NNC(=O)c1ccc(Br)cc1,5,-2%,-29
Nc1nc(CN2CCC(Cc3ccccc3)CC2)nc(Nc2ccccc2)n1,3,-2%,-105*
Cc1[nH]c2ccccc2c1C(=O)CN1CCCCC1C (stereo not given),-1,-2%,-96*
COC(=O)Cn1c(=NC(=O)C2COc3ccccc3O2)sc2cc(S(N)(=O)=O)ccc21 (stereo not given),.,-6%,-134*
O=C(NCc1ccc2c(c1)CCN2C(=O)c1ccccc1)c1ccco1,.,0%[46 µM],.
O=C(CNC(=O)c1ccc(F)cc1)N/N=C/c1cc(Br)ccc1OCc1ccccc1,.,?,19
Cc1ccc(S(=O)(=O)NNC(=O)c2sccc2-n2cccc2)cc1,0,2%,?
Cc1ccc(NC2=C/C(=N\S(=O)(=O)c3cccs3)c3ccccc3C2=O)c(C)c1,28,?,-22
O=C(Nc1ccc(F)cc1F)c1cc(S(=O)(=O)N2CCCCC2)c[nH]1,.,8%[46 µM],.
CCC1CCCCN1CC(=O)c1c(C)[nH]c2ccccc12 (stereo not given),23,?,23
CCCCSc1nnc(NC(=O)CCc2ccccc2)s1,-1,-5%,-81*
Cc1ccc(N(Cc2cccs2)C(=O)c2ccccc2[N+](=O)[O-])cc1,.,5%[46 µM],.
COc1ccccc1N1CCN(CC(=O)c2ccc3ccn(C(C)=O)c3c2)CC1,5,-4%,-11
CCCN1C(=O)/C(=N\OCC(=O)NC23CC4CC(CC(C4)C2)C3)c2ccccc21,-5,3%,-24
Cc1ccc(NC(=O)CCCc2nc3ccccc3s2)c(O)c1,.,6%[46 µM],.
CCOC(=O)C1=C(CC)OC(N)=C(C#N)C1c1cccs1 (stereo not given),-2,-4%,-7
CC(C)N(CCNC(=O)C1CCN(S(=O)(=O)N2CCOCC2)CC1)Cc1ccccc1,13,-5%,-102*
Cc1cc(=O)c2ccccc2n1Cc1ccccc1,.,-29%[46 µM],.
C=CCn1c(=S)[nH]c2sc3c(c2c1=O)CCC3,-11,?,-109*
SMILES,IMPase inh,Lamin A splicing,PNC assembly inh
O=C(Nc1ccc(N2CCOCC2)cc1)c1cccc(S(=O)(=O)N2CCC(Cc3ccccc3)CC2)c1,7,14%,-23
COc1cccc(-c2nnc3sc(-c4cccs4)nn23)c1,7,-2%,?
CCOc1ccc(CCNC(=O)C2Cc3ccccc3N2C(=O)CC)cc1OCC (stereo not given),.,7%[46 µM],.
O=C1c2ccccc2S(=O)(=O)N1CC(O)COc1ccc(Br)cc1 (stereo not given),-3,5%,-106*
COc1cc(C)ccc1OCCCCN1CC(C)OC(C)C1 (stereo not given),1,14%,35
CCC(=O)N1N=C(c2c(-c3ccccc3)c3cc(Cl)ccc3[nH]c2=O)CC1c1ccco1 (stereo not given),-2,-10%,-82*
Cc1ccc2onc(CC(=O)Nc3cc(F)ccc3F)c2c1,.,19%[46 µM],.
Cc1cccc(C)c1NC(=O)NC1CC2CCC(C1)N2Cc1cccs1 (stereo not given),-2[1.84 µM],?,-83*
COc1ccccc1C(=O)Nc1cccc(N(C)S(C)(=O)=O)c1,-3,-12%,-100*
CN(C(=O)COc1ccc(C(C)(C)C)cc1)C1CCS(=O)(=O)C1 (stereo not given),-4[1.84 µM],0%,-120*
O=C(NN1C(=O)C2C3C=CC(C3)C2C1=O)c1ccccc1 (stereo not given),.,11%[46 µM],.
CC(C)Oc1ccccc1C1CC(=O)Nc2cc3c(cc21)OCCO3 (stereo not given),6,?,-97*
Cc1cc(C)c(NC(=O)Nc2ccccc2)c(Cl)c1,.,-6%,-114*
Cc1ccc(C)c(CSC2=NCCN2C(=O)c2cccs2)c1,.,-8%[46 µM],.
CN(C)c1ccc(CNC(=O)CN2C(=O)CCn3nc(-c4cn(C)c5ccccc45)cc32)cc1,.,-12%[46 µM],.

# Screens as filed in PubChem.
